# Results taken from PubChem BioAssay (NCI).
# About 79,000 compounds went through this panel and 15% of them were active in at least one assay; those are over-represented in the sample as a whole. Values without a mark were called inactive. Activity calls are given as the source filed them. No stated cut-off is given here; in the data, active means growth inhibition above about 70%; inactive means the rest.
# Legend:
# [1] = NCI Yeast Anticancer Drug Screen. Data for the rad52 strain (AID 147);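 further: 0% = growth of vehicle-treated control cultures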; details: S. cerevisiae rad52 mutant growth inhibition, active compounds read high
# Procedure, shortened: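 The repair-mutant yeast strain was incubated with compounds, then growth was read and inhibition derived relative to vehicle.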
# [2] = NCI Yeast Anticancer Drug Screen. Data for the wt1 strain (AID 149);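 further: 0% = growth of vehicle-treated wt1 cultures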; details: S. cerevisiae wt1 strain (SPY 50644) growth inhibition, active compounds read high
# Procedure, shortened: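 Growth inhibition read against vehicle controls after compound exposure of the wt1 yeast strain.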
# [3] = NCI Yeast Anticancer Drug Screen. Data for the rad50EPP+ strain (AID 151);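 further: 0% = growth of vehicle-treated control cultures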; details: S. cerevisiae rad50 mutant strain, active compounds read high
# Procedure, shortened: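 Vehicle-normalised growth inhibition; rad50EPP+ yeast strain, altered in DNA damage repair, compound-treated.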
# [4] = NCI Yeast Anticancer Drug Screen. Data for the mgt1 strain (AID 153); details: S. cerevisiae mgt1 mutant growth inhibition, active compounds read high
# Procedure, shortened: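 Vehicle-normalized growth inhibition is determined in mgt1 yeast, a strain selected for a defined alteration in DNA repair or cell cycle control.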
# [5] = NCI Yeast Anticancer Drug Screen. Data for the rad50 strain (AID 155);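 further: 0% = growth of vehicle-only cultures of the same strain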; details: S. cerevisiae rad50 strain growth inhibition, active compounds read high
# Procedure, shortened: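 Readout: growth inhibition relative to vehicle-treated cultures. Compound exposure was carried out in a genetically defined yeast strain deficient in DNA damage repair.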
# [6] = NCI Yeast Anticancer Drug Screen. Data for the mec2-1 strain (AID 157); details: S. cerevisiae mec2-1 strain, active compounds read high
# Procedure, shortened: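 Mutant yeast (mec2-1) grown with compound; growth inhibition relative to vehicle control reported.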
# [7] = NCI Yeast Anticancer Drug Screen. Data for the rad14 strain (AID 159);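 further: 0% = growth of vehicle-treated control cultures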; details: S. cerevisiae rad14 strain growth inhibition, active compounds read high
# Procedure, shortened: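 Growth inhibition vs vehicle controls; genetically altered yeast strain (DNA damage repair defect) treated with test compounds.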
# [8] = NCI Yeast Anticancer Drug Screen. Data for the sgs1 mgt1 strain (AID 161);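 further: 0% = growth of cultures given vehicle only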; details: S. cerevisiae sgs1 mgt1 strain, at 50.0 µM, active compounds read high
# Procedure, shortened: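 Compounds are added to genetically altered yeast, and growth is compared with cultures given vehicle alone to give percent inhibition.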
# [9] = NCI Yeast Anticancer Drug Screen. Data for the CLN2oe strain (AID 163);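 further: 0% = growth of vehicle-only control cultures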; details: S. cerevisiae CLN2oe strain, active compounds read high
# Procedure, shortened: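 Compounds are applied to yeast harbouring a defined cell-cycle control change; reduced growth compared with vehicle-treated controls gives the value.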
# [10] = NCI Yeast Anticancer Drug Screen. Data for the cln2 rad14 strain (AID 165);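 further: 0% = growth equal to vehicle treated cultures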; details: S. cerevisiae cln2 rad14 strain, at 50.0 µM, active compounds read high
# Procedure, shortened: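 Readout is yeast growth inhibition versus vehicle-treated controls, using a strain with cln2 and rad14 alterations exposed to compound.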
# [11] = NCI Yeast Anticancer Drug Screen. Data for the bub3 strain (AID 167); details: S. cerevisiae bub3 mutant strain, active compounds read high
# Procedure, shortened: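 Readout: yeast growth inhibition, expressed relative to vehicle-only wells. The test organism is a mutant strain from a panel with lesions in DNA repair or checkpoint genes.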
# [12] = NCI Yeast Anticancer Drug Screen. Data for the wt2 strain (AID 169);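 further: 0% = growth of vehicle-treated yeast cultures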; details: S. cerevisiae wt2 strain growth inhibition, active compounds read high
# Procedure, shortened: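 Against vehicle-treated controls, the growth of yeast exposed to each compound was compared, and the inhibition was recorded.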
# [13] = NCI Yeast Anticancer Drug Screen. Data for the mlh1 strain (AID 171);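 further: 0% = growth of vehicle-treated control cultures of the same strain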; details: S. cerevisiae mlh1 strain growth inhibition, active compounds read high
# Procedure, shortened: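 Measured: yeast growth. Reference: vehicle-treated controls. Organism: strain with a defined alteration affecting DNA damage repair or cell cycle control, treated with compound.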
# [14] = NCI Yeast Anticancer Drug Screen. Data for the sgs1 strain (AID 173);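 further: 0% = growth of vehicle-only control cultures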; details: S. cerevisiae sgs1 mutant, active compounds read high
# Procedure, shortened: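 Each compound was added to cultures of the altered yeast strain. Growth was recorded, and inhibition was derived by comparison with vehicle controls.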
# [15] = NCI Yeast Anticancer Drug Screen. Data for the mlh1 rad18 strain (AID 175); details: S. cerevisiae mlh1 rad18 strain growth inhibition; at 50.0 µM; active compounds read high
# Procedure, shortened: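 Genetically defined yeast (DNA repair-deficient) exposed to compounds; growth inhibition determined relative to vehicle.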
# [16] = NCI Yeast Anticancer Drug Screen. Data for the rad18 strain (AID 177); details: S. cerevisiae rad18 mutant growth inhibition, active compounds read high
# Procedure, shortened: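 Vehicle-treated cultures served as the baseline for scoring compound-induced growth inhibition in DNA-repair-mutant yeast.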
structure (smiles),measurement,setting,value
CC(=O)O[C@H]1C(=O)[C@@]2(C)[C@H]([C@H](OC(=O)c3ccccc3)[C@]3(O)C[C@H](OC(=O)[C@H](O)[C@@H](NC(=O)c4ccccc4)c4ccccc4)C(C)=C1C3(C)C)[C@]1(OC(C)=O)CO[C@@H]1C[C@@H]2O,growth inhibition,[1]; at 1.2 µM,0%
same,growth inhibition,[1]; at 3.7 µM,0%
same,growth inhibition,[1]; at 11.0 µM,1%
same,growth inhibition,[1]; at 33.0 µM,1%
same,growth inhibition,[1]; at 100.0 µM,0%
same,growth inhibition,[2]; at 1.2 µM,-1%
same,growth inhibition,[2]; at 3.7 µM,-2%
same,growth inhibition,[2]; at 11.0 µM,-2%
same,growth inhibition,[2]; at 33.0 µM,-3%
same,growth inhibition,[2]; at 100.0 µM,-18%
same,growth inhibition,[3]; at 1.2 µM,-4%
same,growth inhibition,[3]; at 3.7 µM,-2%
same,growth inhibition,[3]; at 11.0 µM,-2%
same,growth inhibition,[3]; at 33.0 µM,3%
same,growth inhibition,[3]; at 100.0 µM,0%
same,growth inhibition,[4]; at 1.2 µM,-2%
same,growth inhibition,[4]; at 3.7 µM,-2%
same,growth inhibition,[4]; at 11.0 µM,-3%
same,growth inhibition,[4]; at 33.0 µM,-3%
same,growth inhibition,[4]; at 100.0 µM,-7%
same,growth inhibition,[5]; at 1.2 µM,-1%
same,growth inhibition,[5]; at 3.7 µM,-2%
same,growth inhibition,[5]; at 11.0 µM,0%
same,growth inhibition,[5]; at 33.0 µM,-1%
same,growth inhibition,[5]; at 50.0 µM,23.4%
same,growth inhibition,[5]; at 100.0 µM,-6%
same,growth inhibition,[6]; at 1.2 µM,-5%
same,growth inhibition,[6]; at 3.7 µM,-2%
same,growth inhibition,[6]; at 11.0 µM,2%
same,growth inhibition,[6]; at 33.0 µM,-4%
same,growth inhibition,[6]; at 50.0 µM,18.3%
same,growth inhibition,[6]; at 100.0 µM,-10%
same,growth inhibition,[7]; at 1.2 µM,-1%
same,growth inhibition,[7]; at 3.7 µM,-2%
same,growth inhibition,[7]; at 11.0 µM,1%
same,growth inhibition,[7]; at 33.0 µM,-2%
same,growth inhibition,[7]; at 100.0 µM,-5%
same,growth inhibition,[8],-9%
same,growth inhibition,[9]; at 1.2 µM,-4%
same,growth inhibition,[9]; at 3.7 µM,-4%
same,growth inhibition,[9]; at 11.0 µM,-5%
same,growth inhibition,[9]; at 33.0 µM,-7%
same,growth inhibition,[9]; at 100.0 µM,-13%
same,growth inhibition,[10],24.1%
same,growth inhibition,[11]; at 1.2 µM,-5%
same,growth inhibition,[11]; at 3.7 µM,-5%
same,growth inhibition,[11]; at 11.0 µM,2%
same,growth inhibition,[11]; at 33.0 µM,-13%
same,growth inhibition,[11]; at 50.0 µM,-4.15%
same,growth inhibition,[11]; at 100.0 µM,-3%
same,growth inhibition,[12]; at 1.2 µM,-2%
same,growth inhibition,[12]; at 3.7 µM,-2%
same,growth inhibition,[12]; at 11.0 µM,-4%
same,growth inhibition,[12]; at 33.0 µM,-4%
same,growth inhibition,[12]; at 100.0 µM,-5%
same,growth inhibition,[13]; at 1.2 µM,-1%
same,growth inhibition,[13]; at 3.7 µM,-4%
same,growth inhibition,[13]; at 11.0 µM,-3%
same,growth inhibition,[13]; at 33.0 µM,-4%
same,growth inhibition,[13]; at 100.0 µM,-6%
same,growth inhibition,[14]; at 1.2 µM,-3%
same,growth inhibition,[14]; at 3.7 µM,-3%
same,growth inhibition,[14]; at 11.0 µM,-1%
same,growth inhibition,[14]; at 33.0 µM,-3%
same,growth inhibition,[14]; at 100.0 µM,-4%
same,growth inhibition,[15],15.8%
same,growth inhibition,[16]; at 1.2 µM,-5%
same,growth inhibition,[16]; at 3.7 µM,-1%
same,growth inhibition,[16]; at 11.0 µM,1%
same,growth inhibition,[16]; at 33.0 µM,2%
same,growth inhibition,[16]; at 100.0 µM,0%
COc1cc([C@@H]2c3cc4c(cc3[C@@H](OC3OC5COC(C)OC5C(O)C3O)[C@H]3COC(=O)[C@H]23)OCO4)cc(OC)c1O (some centres not stated),growth inhibition,[1]; at 1.2 µM,1%
same,growth inhibition,[1]; at 3.7 µM,4%
same,growth inhibition,[1]; at 11.0 µM,20%
same,growth inhibition,[1]; at 33.0 µM,51%
same,growth inhibition,[1]; at 100.0 µM,81% (active)
same,growth inhibition,[2]; at 1.2 µM,-1%
same,growth inhibition,[2]; at 3.7 µM,-2%
same,growth inhibition,[2]; at 11.0 µM,-2%
same,growth inhibition,[2]; at 33.0 µM,-1%
same,growth inhibition,[2]; at 100.0 µM,-13%
same,growth inhibition,[3]; at 1.2 µM,-9%
same,growth inhibition,[3]; at 3.7 µM,-3%
same,growth inhibition,[3]; at 11.0 µM,2%
same,growth inhibition,[3]; at 33.0 µM,9%
same,growth inhibition,[3]; at 100.0 µM,23%
same,growth inhibition,[4]; at 1.2 µM,-4%
same,growth inhibition,[4]; at 3.7 µM,-4%
same,growth inhibition,[4]; at 11.0 µM,-2%
same,growth inhibition,[4]; at 33.0 µM,0%
same,growth inhibition,[4]; at 100.0 µM,0%
same,growth inhibition,[5]; at 1.2 µM,0%
same,growth inhibition,[5]; at 3.7 µM,4%
same,growth inhibition,[5]; at 11.0 µM,20%
same,growth inhibition,[5]; at 33.0 µM,61%
same,growth inhibition,[5]; at 50.0 µM,11.6%
same,growth inhibition,[5]; at 100.0 µM,89% (active)
same,growth inhibition,[6]; at 1.2 µM,-3%
same,growth inhibition,[6]; at 3.7 µM,0%
same,growth inhibition,[6]; at 11.0 µM,4%
same,growth inhibition,[6]; at 33.0 µM,2%
same,growth inhibition,[6]; at 50.0 µM,11.6%
same,growth inhibition,[6]; at 100.0 µM,4%
same,growth inhibition,[7]; at 1.2 µM,-2%
same,growth inhibition,[7]; at 3.7 µM,-2%
same,growth inhibition,[7]; at 11.0 µM,3%
same,growth inhibition,[7]; at 33.0 µM,2%
same,growth inhibition,[7]; at 100.0 µM,12%
same,growth inhibition,[8],13.8%
same,growth inhibition,[9]; at 1.2 µM,-2%
same,growth inhibition,[9]; at 3.7 µM,-6%
same,growth inhibition,[9]; at 11.0 µM,-4%
same,growth inhibition,[9]; at 33.0 µM,-4%
same,growth inhibition,[9]; at 100.0 µM,-6%
same,growth inhibition,[10],11.3%
same,growth inhibition,[11]; at 1.2 µM,-7%
same,growth inhibition,[11]; at 3.7 µM,-8%
same,growth inhibition,[11]; at 11.0 µM,0%
same,growth inhibition,[11]; at 33.0 µM,-12%
same,growth inhibition,[11]; at 50.0 µM,4.5%
same,growth inhibition,[11]; at 100.0 µM,-5%
same,growth inhibition,[13]; at 1.2 µM,-4%
same,growth inhibition,[13]; at 3.7 µM,-3%
same,growth inhibition,[13]; at 11.0 µM,-1%
same,growth inhibition,[13]; at 33.0 µM,0%
same,growth inhibition,[13]; at 100.0 µM,7%
same,growth inhibition,[14]; at 1.2 µM,-3%
same,growth inhibition,[14]; at 3.7 µM,-3%
same,growth inhibition,[14]; at 11.0 µM,1%
same,growth inhibition,[14]; at 33.0 µM,5%
same,growth inhibition,[14]; at 100.0 µM,16%
same,growth inhibition,[15],64.8%
same,growth inhibition,[16]; at 1.2 µM,-4%
same,growth inhibition,[16]; at 3.7 µM,-2%
same,growth inhibition,[16]; at 11.0 µM,-2%
same,growth inhibition,[16]; at 33.0 µM,6%
same,growth inhibition,[16]; at 100.0 µM,18%
